Measurements reported in PubChem BioAssay (NCI).
This is part of a sample that, as a whole, favours compounds with a hit. Of some 83,000 tested, about 20% had one in any assay.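 Single-dose data. Exposure time 48 hours. Values below 10 considered active.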 The source made the active and inactive calls.

System: SNB-75 CNS
Assay: NCI-60 one-dose screen, 48 h (100 = growth as untreated, 0 = no growth, -100 = all killed)
Conditions: 10 µM unless noted
Experimental: Growth inhibition of the SNB-75 human tumor cell line is measured as a screen for anti-cancer activity. Cells are grown in 96 well plates and exposed to the test compound for 48 hours. Compounds are tested at a single concentration, which is 10^-5 M for most compounds. The reported endpoint is percent growth (GI% or GIPRCNT), where numbers from 0 - 100% represent growth inhibition, and numbers from -100% - 0 represent cell death. For example, a value of 40 represents 60% growth inhibition. A value of 0 means no net growth occurred over the course of the experiment. A value of -40 indicates 40% of cells at the beginning of the experiment died by the end of the experiment. A value of -100 means all cells are dead at the end of the experiment.
NCI-60 Human Tumor Cell Lines Screen was performed using the standard one-dose NCI protocol, which is described in more detail at https://dtp.cancer.gov/discovery_development/nci-60/default.htm.
Compounds with GIPRCNT values below 10 were considered active. Activity score was based on GIPRCNT using the following formula: […]
Score is 0 for GIPRCNT values of 100 or above, 50 for GIPRCNT values of 0, and 100 for GIPRCNT values of -100.

| SMILES | growth |
| --- | --- |
| Cn1cc(-c2nnc(N)nc2-c2c[nH]c3ccc(Br)cc23)c2cc(Br)cnc21 | 32% (inactive) |
| CCCCCCCS(=O)(=O)N1CCCC(C(=O)Nc2nc3ccc(NC(=O)c4ccc(F)c(OC)c4F)cc3s2)C1 (stereo not given) | 64.7% (inactive) |
| COc1c(F)ccc(C(=O)Nc2ccc3nc(NC(=O)C4CCCN(S(=O)(=O)c5ccc(Br)s5)C4)sc3c2)c1F (stereo not given) | 66.5% (inactive) |
| O=C1CC(Sc2n[nH]c(-c3ccncc3)n2)C(=O)N1c1ccc(Br)cc1 (stereo not given) | 106% (inactive) |
| COc1ccc(N2N=C(c3ccc4c(c3)OCO4)CC2c2cccc(NC(=O)CCNS(=O)(=O)c3ccc(Cl)cc3)c2)cc1 (stereo not given) | 49.4% (inactive) |
| O=c1c2ccccc2nc(-c2ccccc2)n1/N=C/c1ccc2ccccc2c1 | 65.8% (inactive) |
| COc1ccc(C(=O)/C=C/c2cccc(Cl)c2)cc1S(N)(=O)=O | 29.5% (inactive) |
| O=C1c2c(c3c4cc(F)ccc4oc3c3[nH]c4ccc(Br)cc4c23)C(=O)N1O | -13.7% (active) |
| COc1ccc2[nH]cc(-c3nc(N)nnc3-c3cn(C)c4ncccc34)c2c1 | 14.2% (inactive) |
| O=C1C(=Nc2ccc(F)c(Cl)c2)c2cccc3cccc1c23 | 66.5% (inactive) |
| COc1ccc(C2=NN(c3ccccc3)C(c3ccc(OCc4ccccc4)c(OC)c3)C2)cc1OC (stereo not given) | 97.3% (inactive) |
| CC(C)CSc1nc(NCCc2c[nH]c3ccccc23)c(C#N)c(-c2ccc(F)cc2)n1 | 61.1% (inactive) |
| COc1cc2c(c(OC)c1OC)C(=O)CC(c1cccc(NC(=O)c3cccc(NC(=O)[C@H](C)NC(=O)OC(C)(C)C)c3)c1)O2 (stereo not given in full) | 64.6% (inactive) |
| CCOC(=O)C1=C(N)N(c2ccccc2)C2=C(C(=O)CC(C)(C)C2)C1c1ccccc1Cl (stereo not given) | 66.3% (inactive) |
| O=c1[nH]c2ccccc2cc1CSc1cccc(Nc2nccc(-c3ccc4ccccc4c3)n2)c1 | 84.6% (inactive) |
| CC1(C)CC[C@]2(C(=O)O)CC[C@]3(C)C(=CCC4[C@@]5(C)C[C@@H](O)[C@@H]6OC(c7ccccc7Br)OC[C@@]6(C)C5CC[C@]43C)C2C1 (stereo not given in full) | 48.1% (inactive) |
| OCNc1ccc(-n2cnc3cc(-c4ccc(O)cc4)ccc32)cc1C(F)(F)F | 17.6% (inactive) |
| COc1c(F)ccc(C(=O)Nc2ccc3nc(NC(=O)C4CCCN(S(=O)(=O)C5CC5)C4)sc3c2)c1F (stereo not given) | 56.3% (inactive) |
| CN(C)c1ccnc(NCCCSC(c2ccccc2)(c2ccccc2)c2ccccc2)c1 | 63.1% (inactive) |
| CCCCCCCCc1ccc(C(=O)Nc2cccc(P(=O)(O)O)c2)cc1 | 99.9% (inactive) |

| SMILES | growth |
| --- | --- |
| COc1ccc(-c2cc(C(=O)NCc3ccccc3)nn2-c2ccc(S(C)(=O)=O)cc2)cc1OC | 62.5% (inactive) |
| COc1ccc(C(=O)/C=C/c2ccccc2Br)cc1S(N)(=O)=O | 34.1% (inactive) |
| Cn1cc(-c2nc(N)nnc2-c2c[nH]c3ccc(Br)cc23)c2cccnc21 | 31.3% (inactive) |
| CN(C)c1ccnc(CNCCSC2(c3ccc(C(F)(F)F)cc3)c3ccccc3CCc3ccccc32)c1 | -2.6% (active) |
| Cn1nc(C(F)(F)F)cc1-c1cc(Cl)c(COc2ccc(Cl)cc2)c(-c2ccc(Cl)c(C(F)(F)F)c2)c1O | -22.5% (active) |
| O=C1NC(=O)/C(=C/c2ccccc2OCc2cc3ccccc3nc2Cl)S1 | 46.9% (inactive) |
| Cc1cc2nc3c4ccccc4n(CC4=NCCN4)c3nc2cc1C | 25.1% (inactive) |
| COc1ccc(NC(=O)[C@H](CO)NC(=O)OC(C)(C)C)cc1C(=O)Nc1cccc(C2CC(=O)c3c(cc(OC)c(OC)c3OC)O2)c1 (stereo not given in full) | 51.4% (inactive) |
| C#CCOc1ccc(/C=N/Nc2nc(-c3cc4cc(OC)ccc4oc3=O)cs2)cc1OC | 102% (inactive) |
| CCCCCCCCc1ccc(C(=O)Nc2ccc(C)cc2C(=O)O)cc1C | 92.4% (inactive) |
| COc1ccc(NC(=O)[C@H](C)N)cc1C(=O)Nc1cccc(C2CC(=O)c3c(cc(OC)c(OC)c3OC)O2)c1 (stereo not given in full) | 88.6% (inactive) |
| O=C(COc1ccc(NC(=O)Nc2ccc(Cl)cc2)cc1)N/N=C/c1ccccc1 | -37.4% (active) |
| COc1cc2oc(-c3cccc(NC(=O)[C@H](Cc4ccccc4)NC(=O)OC(C)(C)C)c3)cc(=O)c2c(OC)c1OC | 97.6% (inactive) |
| COc1cc(CNC(=O)/C=C/c2ccc3c(c2)OCO3)ccc1OCc1cn(-c2ccc([N+](=O)[O-])cc2)nn1 | 106% (inactive) |
| Cc1cnc(C(=O)NNc2nc3cc(F)ccc3n3c(C(=O)N4CC5CC(C4)N5)ccc23)cn1 | 71.6% (inactive) |
| CC(=O)Nc1ccc(-c2cn(-c3cccc(C(=O)Nc4ccc(N5CCN(C)CC5)cc4)c3)nn2)cn1 | 99% (inactive) |
| COc1cc(/C=C2\C(=N)N=C(SCc3nc4ccccc4[nH]3)NC2=O)ccc1O | 102% (inactive) |
| CN(C)CCn1c2ccccc2c2nc3cc(C(F)(F)F)ccc3nc21 | 44.5% (inactive) |
| COc1cc(C2CC(c3cc(OC)c(OC)c(OC)c3)=Nc3c(N)nc(N)nc3N2)ccc1Oc1nc(NCCO)nc(N2CCOCC2)n1 (stereo not given) | 88.7% (inactive) |
| COc1ccc(C(=O)/C=C/c2ccc(Cl)c(Cl)c2)cc1S(N)(=O)=O | 6.46% (active) |
